Screening results deposited in PubChem by National Center for Advancing Translational Sciences (NCATS).
An excerpt weighted towards active compounds, which were near 9.2% of everything screened.
SMN2 splice enh = SMN2 splice variant enhancement | Potency, µM (highest dose often 46.1 µM), hits mostly activators | AID 1458 | HEK293 SMN2-luciferase splicing reporter, luminescence, 30-36 h | 2.8% of 210,000 active; note: nearly all actives have a fitted effect of over 55% in size
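HEK293 cells carry an SMN2 […]–luciferase reporter in which exon 7 inclusion puts luciferase in frame. Cells were plated 10-12 h before compound addition, then incubated 30-36 h at 37C. ONE-Glo luminescence was read; sodium butyrate at 4.5 mM final served as control.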
ELG1 repair inh = inhibitors of ELG1-dependent DNA repair in HEK293T cells; HEK293T ELG1-luciferase reporter, luminescence, 16 h; DNA damage induced by 5-fluorouridine; Potency, µM (doses to about 46.1 µM), actives largely listed as inhibitors; 2.3% of 330,000 active; AID 504467; note: nearly all actives have a fitted effect of over 55% in size
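Luminescence from the luciferase reporter, measured 30 min after ONE-Glo reagent at room temperature, was the read-out. Beforehand, 2,000 cells per well were exposed for 16 hr at 37 °C to 5-fluorouridine together with compound or vehicle.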
ELG1 genotox = genotoxicity induction in ELG1-luciferase HEK293T cells; 1.3% of 330,000 active; Potency, µM (series often up to 46 µM), actives largely listed as activators; AID 504466; HEK293T ELG1-luciferase reporter, luminescence, 16 h; note: nearly all actives have a fitted effect of over 60% in size
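Genotoxicity was scored as increased ELG1-luciferase reporter signal, measured by ONE-Glo luminescence (30 min, room temperature). Compound or vehicle exposure of the HEK293T reporter cells lasted 16 hr at 37°C.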
Rab9 promoter act = activates the Rab9 promoter. AID 485297. 2.8% of 320,000 active. Huh7 Rab9 promoter-luciferase reporter, luminescence, 24 h. Potency, µM (titrated, usually from 9.22 µM), usual class: activators; note: nearly all actives have a fitted effect of over 60% in size
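Cells were plated at 1500 per well in reduced-serum medium with 10% FBS and left 2 h. Compound in DMSO was then added for 24 h at 37 °C. Reporter signal was read by luminescence after 10 min with luciferase detection reagent.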
NPC1 prom act = activators of NPC1 promoter. 2.4% of 320,000 active. Huh7 NPC1 promoter luciferase reporter, 24 h. AID 485313. Potency, µM (titrated, usually from 9.22 µM), actives largely listed as activators; note: nearly all actives have a fitted effect of over 60% in size
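Quantitative HTS used a cell-based reporter: Huh7 cells stably bearing the NPC1 promoter upstream of luciferase were treated with compounds for 24 h, and promoter activation was read as luminescence.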
FLuc modulator = firefly luciferase modulation, counter-screen for miR-21 project; AID 588342; Potency, µM (highest dose often 57.5 µM), most hits filed as inhibitors; 6.9% of 360,000 active; P08659; purified FLuc, Km substrates, luminescence inhibition; note: nearly all actives have a fitted effect of over 55% in size
Target sequence (P08659 whole entry, looked up): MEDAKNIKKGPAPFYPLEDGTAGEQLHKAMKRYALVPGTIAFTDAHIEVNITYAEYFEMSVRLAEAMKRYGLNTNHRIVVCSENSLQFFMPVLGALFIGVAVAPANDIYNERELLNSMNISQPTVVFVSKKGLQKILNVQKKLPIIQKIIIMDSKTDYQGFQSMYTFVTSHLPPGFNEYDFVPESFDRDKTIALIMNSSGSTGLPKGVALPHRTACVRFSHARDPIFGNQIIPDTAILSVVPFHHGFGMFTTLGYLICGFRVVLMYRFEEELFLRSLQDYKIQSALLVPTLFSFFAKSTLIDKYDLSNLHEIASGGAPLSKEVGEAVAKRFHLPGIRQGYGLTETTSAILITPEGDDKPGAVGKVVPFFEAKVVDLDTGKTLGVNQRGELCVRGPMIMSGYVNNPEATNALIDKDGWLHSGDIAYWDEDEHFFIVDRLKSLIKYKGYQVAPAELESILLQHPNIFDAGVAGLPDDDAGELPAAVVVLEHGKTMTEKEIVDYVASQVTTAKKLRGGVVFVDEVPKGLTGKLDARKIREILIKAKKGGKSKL
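Purified P. pyralis luciferase (10nM final) with 10uM D-luciferin and 10uM ATP (Km levels) in 50mM Tris acetate pH 7.5, 10mM Mg acetate, 0.01% Tween-20, 0.05% BSA; qHTS 6-point titration, ~60 µM downward; luminescence read.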
A number is an active result; . = inactive; ? = inconclusive; / = no result given; [ ] = dose if it differs, or a comment. Calls come from the whole dose curve; as a rule, active = well fitted curve in the direction sought with a large enough effect; inconclusive = small, poorly fitted or top-dose-only effect, or another doubt; inactive = no such curve, though single readings can be large; an effect the other way counts as inactive or inconclusive.

SMILES	SMN2 splice enh	ELG1 repair inh	ELG1 genotox	Rab9 promoter act	NPC1 prom act	FLuc modulator
COc1ccc(CNC(=O)c2ccncc2)cc1	/	.	.	.	.	.
COc1ccc(Cn2cccc(NC(=O)Nc3cccc(OC)c3)c2=O)cc1	/	?	.	.	.	21µM
N#C/C(=C/c1ccc(O)c([N+](=O)[O-])c1)C(=O)Nc1ccccc1	/	.	.	.	.	13µM
CCCCCN1C(C(=O)c2ccccc2)=C(NC(=O)c2ccc(C)cc2)c2ccccc2S1(=O)=O	.	/	/	/	/	.
O=C(Nc1ccc2c(c1)CCC2)c1cc(F)cc(F)c1	/	?	?	1.4µM	2.5µM	3µM
c1ccc(-n2ncc3c(NCCCN4CCOCC4)ncnc32)cc1	?	?	?	3.98µM	3.16µM	23.9µM
CN(CC(=O)Nc1ccccc1Cl)C(=O)c1cccc(S(=O)(=O)N2CCN(c3ccc(F)cc3)CC2)c1	/	?	1.8µM	2.2µM	1.4µM	3.4µM
COc1ccccc1Nc1nnc(SCC(=O)NC2CCCC2)s1	/	.	.	.	.	.
CCCN1Cc2cccc(C(=O)Nc3ccc4c(c3)OCO4)c2C1=O	/	?	.	.	.	?
O=C(COC(=O)c1ccc(F)c(S(=O)(=O)N2CCOCC2)c1)NCc1ccc(Cl)cc1	/	.	.	/	/	/
Cc1cnc(C(=O)OCC(=O)N2CC(C)CC(C)C2)cn1 (centres undefined)	/	.	.	/	/	/
COc1ccc(C2c3ccc(O)cc3Oc3ncn4nc(-c5cccnc5)nc4c32)cc1OC (centres undefined)	/	10µM	.	.	.	.
COc1cccc(Cn2cccc(NC(=O)Nc3ccc(C#N)cc3)c2=O)c1	.	.	.	.	.	?
COc1ccccc1OCC(=O)Nc1ccc2c(c1)C(=O)N(CC1CCCO1)C2=O (centres undefined)	.	.	.	.	.	.
COc1cc(/C=N/NC(=O)c2[nH]nc3c2CCc2ccccc2-3)ccc1O	.	?	.	.	.	27µM
NC(=O)c1cnn(-c2cc(Oc3ccccc3)ncn2)c1N	/	?	?	2.5µM	3.2µM	?
CCC(=O)Nc1cccc(NC(=S)NC(=O)c2ccc(C)cc2)c1	10µM	?	?	1.58µM	2µM	6.75µM
O=C(/C=C/c1ccccc1[N+](=O)[O-])Nc1cccnc1	14.1µM	?	.	2.82µM	?	15.1µM
CCCCn1c(/N=C/c2ccc(N(C)C)cc2)nc2ccccc21	.	.	.	.	.	1.9µM
Cc1ccc(S(=O)(=O)Oc2ccccc2N2C(=O)C3C4CCC(C4)C3C2=O)cc1 (centres undefined)	/	.	.	.	.	.
O=C(Nc1ccc2c(c1)OCO2)c1cnccn1	11µM	?	.	2.5µM	3.5µM	?
O=C(Nc1cccc([N+](=O)[O-])c1)N1CCCc2ccccc21	/	?	.	.	.	.
Cn1c(Cl)c(/C=N/OC(=O)c2ccc(Cl)cc2)c2ccccc21	.	.	.	.	.	3.4µM
CCOC(=O)CC(CC(C)=O)C(=O)OCC (centres undefined)	.	/	/	/	/	/
COc1cccc(NC(=O)/C=C/c2ccc([N+](=O)[O-])cc2)c1	/	?	.	?	?	6.01µM
SMILES	SMN2 splice enh	ELG1 repair inh	ELG1 genotox	Rab9 promoter act	NPC1 prom act	FLuc modulator
CCCCNN	.[9.22 µM]	/	/	/	/	/
CCOc1ccc(C2CC(=O)c3c([nH]c(C(=O)OC4CCCCCC4)c3C)C2)cc1 (centres undefined)	.	/	/	/	/	.
COc1ccc2c(c1)c(CC(=O)Nc1c(C)cccc1C)c(C)n2C(=O)c1ccc(Cl)cc1	.	/	/	/	/	.
Cc1cc(NC(=O)NC(=O)c2ccccc2F)no1	/	?	?	3.55µM	?	?
CC(C)c1ccc(NC(=O)CSc2ncccc2C(=O)Oc2cccc([N+](=O)[O-])c2)cc1	10µM	?	16µM	4.5µM	4µM	?
N#Cc1ccsc1NC(=O)CN(Cc1ccccc1)Cc1ccccc1	.	.	.	.	.	.
Cc1ccc(NC2=C(N3CCOCC3)C(=O)c3ccccc3C2=O)cc1	.	?	6.51µM	.	.	9.53µM
Cc1ccc2c(c1)c1c(c(=O)n(Cc3ccccc3)c(=O)n1CC(=O)Nc1ccccc1C)n2C	/	/	/	/	/	.
CC1=C(C(N)=O)C(c2cccc(Br)c2)n2nc(SCc3ccccc3)nc2N1 (centres undefined)	.	/	/	/	/	.
COc1ccc(/C=C(\C#N)C(=O)NC2CCS(=O)(=O)C2)cc1OC (centres undefined)	.	.	.	.	.	.
CCCc1cc(=O)oc2cc(C)c3c(-c4cccc(OC)c4)coc3c12	.	/	/	/	/	.
Nc1nc(SCC(=O)NCCOCCO)nc2sc3c(c12)CCCC3	/	.	.	.	.	26.9µM
CC1=NN(c2ccccc2)C(=O)C1N=Nc1ccc(S(N)(=O)=O)cc1 (centres undefined)	/	.	.	.	.	.
Cc1ccc(CNc2ccc3c(c2)OCO3)cc1	.	/	/	/	/	24µM
CC1=CC(C)(C)Nc2ccc(OC(=O)c3ccco3)cc21	.	?	.	.	.	21µM
O=C(OCCN1CCOCC1)c1ccc(Cl)cc1Cl	/	.	.	.	.	24µM
Cc1ccc(CCNC(=O)c2cc(C)nc3c2c(C)nn3-c2ccc(C)cc2)cc1	/	/	/	/	/	.
COC(=O)C1=NN(C(=O)c2ccccc2)C(C)(O)C1 (centres undefined)	.	?	.	.	.	.
CCCCC(=O)Nc1ccc2c(c1)oc1ccccc12	14µM	?	?	3.5µM	?	8.5µM
CCOc1cccc(/C=N/NC(=O)c2ccc3c(c2)OCCO3)c1O	/	?	?	.	.	2.4µM
COc1ccccc1NC(=O)c1ccc(COc2ccc3c(c2)CCC3)cc1	11µM	?	.	.	.	.
O=C(N/N=C/c1ccccn1)c1ccc(NC(=O)c2ccccc2Cl)cc1	/	.	.	.	.	?
CCOC(=O)N1CCN(C(=O)CSCC(=O)Nc2nc(-c3cccs3)cs2)CC1	.	25.9µM	.	.	.	.
COCCN(C(=O)CSc1ncc(C(F)(F)F)cc1Cl)c1c(N)n(Cc2ccccc2)c(=O)[nH]c1=O	.	.	.	.	.	.
CN(C(=O)CSc1ncnc2sccc12)C1CCCCC1	/	?	?	2.8µM	?	13µM
O=[N+]([O-])c1ccc(Sc2cccc[n+]2[O-])c2nonc12	/	?	.	.	.	4.78µM
COc1ccc(NC(=O)c2ccccc2NC(=O)COc2ccccc2)cc1	.	.	.	.	.	.
CCOC(=O)c1c(NC(=O)C2=C(C)NC(=S)NC2c2ccccc2C(F)(F)F)sc(C)c1C (centres undefined)	.	23µM	.	.	.	.
Cc1cc(Nc2ccc(C)c(Cl)c2)n2nc(-c3ccccc3)nc2n1	.	/	/	/	/	.
CC(=Nc1cccc(O)c1)c1sc2ccccc2c1O	18µM	?	1.6µM	?	.	1.7µM
